From PubChem BioAssay AID1159580 (chemical genetic matrix, 2015)
Screen size: about 5,500 compounds; about 2,000 (36%) were called active. Another 18% or so got no clear call; they are omitted. Cut-off read from the data, not from the text of the source: active = normalized growth mostly below about 0.91 (no sharp cut-off); inconclusive = no clear call, values can overlap the other calls; inactive = mostly above about 0.92. Some of the results follow.

Assay: chemical genetic growth profiling, strain panel (AID 1159580);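 note: tested at 20 µM; growth read once vehicle control cultures reached saturation at 30 °C; 1 = growth at the plate median or of vehicle wells; lower values mean less growth of the strain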
Settings: growth OD

Measured: normalized growth

CN(C(=O)CN(CCO)CC(=O)N(C)C(C)(C)Cc1ccccc1)C(C)(C)Cc1ccccc1
inactive: S. cerevisiae deletion strains, locus YJR066W, strain TOR1, hits give low values 0.977 | S. cerevisiae deletion strains, locus YJR075W, strain HOC1, hits give low values 0.979 | S. cerevisiae deletion strains, locus YKL009W, strain mrt4, hits give low values 0.965 | S. cerevisiae deletion strains, locus YKL068W, hits give low values 0.979 | S. cerevisiae deletion strains, locus YKL085W, strain MDH1 (second series), hits give low values 0.971 | S. cerevisiae deletion strains, locus YKL085W, strain MDH1, hits give low values 0.971 | S. cerevisiae deletion strains, locus YKL160W, strain elf1, hits give low values 1.01 | S. cerevisiae deletion strains, locus YKL190W, strain CNB1, hits give low values 0.992 | S. cerevisiae deletion strains, locus YKR001C, strain vps1, hits give low values 0.998 | S. cerevisiae deletion strains, locus YKR026C, strain gcn3, hits give low values 1.02 | S. cerevisiae deletion strains, locus YKR091W, strain srl3, hits give low values 0.999 | S. cerevisiae deletion strains, locus YLL001W, strain dnm1, hits give low values 1.02 | S. cerevisiae deletion strains, locus YLL026W, hits give low values 1.02 | S. cerevisiae deletion strains, locus YLL041C, strain sdh2, hits give low values 1.01 | S. cerevisiae deletion strains, locus YLR027C, strain aat2, hits give low values 1.02 | S. cerevisiae deletion strains, locus YLR039C, strain RIC1, hits give low values 1.03 | S. cerevisiae deletion strains, locus YLR058C, strain SHM2, hits give low values 0.997 | S. cerevisiae deletion strains, locus YLR102C, strain apc9, hits give low values 0.986 | S. cerevisiae deletion strains, locus YLR113W, strain HOG1, hits give low values 0.987 | S. cerevisiae deletion strains, locus YLR221C, strain rsa3, hits give low values 0.993 | S. cerevisiae deletion strains, locus YLR258W, strain gsy2, hits give low values 1 | S. cerevisiae deletion strains, locus YLR262C, strain YPT6 (second series), hits give low values 1.03 | S. cerevisiae deletion strains, locus YLR262C, strain YPT6, hits give low values 1.02 | S. cerevisiae deletion strains, locus YLR268W, strain sec22, hits give low values 0.962 | S. cerevisiae deletion strains, locus YLR320W, strain mms22, hits give low values 0.99 | S. cerevisiae deletion strains, locus YLR330W, strain CHS5, hits give low values 0.984 | S. cerevisiae deletion strains, locus YLR342W, strain FKS1 (second series), hits give low values 0.985 | S. cerevisiae deletion strains, locus YLR342W, strain FKS1, hits give low values 1.01 | S. cerevisiae deletion strains, locus YLR357W, strain rsc2, hits give low values 1.01 | S. cerevisiae deletion strains, locus YLR370C, strain arc18, hits give low values 1.02 | S. cerevisiae deletion strains, locus YLR371W, strain rom2, hits give low values 0.978 | S. cerevisiae deletion strains, locus YLR384C, strain iki3, hits give low values 1.01 | S. cerevisiae deletion strains, locus YLR418C, strain cdc73, hits give low values 0.989 | S. cerevisiae deletion strains, locus YML016C, strain PPZ1, hits give low values 0.994 | S. cerevisiae deletion strains, locus YML032C, strain rad52, hits give low values 0.98 | S. cerevisiae deletion strains, locus YML120C, strain ndi1, hits give low values 1.02 | S. cerevisiae deletion strains, locus YML124C, strain tub3, hits give low values 0.989 | S. cerevisiae deletion strains, locus YMR058W, strain fet3, hits give low values 1.02 | S. cerevisiae deletion strains, locus YMR078C, strain ctf18, hits give low values 0.974 | S. cerevisiae deletion strains, locus YMR125W, strain sto1, hits give low values 1.02 | S. cerevisiae deletion strains, locus YMR129W, hits give low values 1.01 | S. cerevisiae deletion strains, locus YMR205C, strain PFK2, hits give low values 1 | S. cerevisiae deletion strains, locus YMR223W, strain ubp8, hits give low values 0.97 | S. cerevisiae deletion strains, locus YMR231W, strain pep5, hits give low values 1.01 | S. cerevisiae deletion strains, locus YMR263W, strain SAP30, hits give low values 0.995 | S. cerevisiae deletion strains, locus YMR307W, strain GAS1, hits give low values 0.835 | S. cerevisiae deletion strains, locus YNL067W, strain RPL9B, hits give low values 0.994 | S. cerevisiae deletion strains, locus YNL071W, strain lat1, hits give low values 1.01 | S. cerevisiae deletion strains, locus YNL153C, strain GIM3, hits give low values 1.03 | S. cerevisiae deletion strains, locus YNL183C, strain NPR1, hits give low values 0.944 | S. cerevisiae deletion strains, locus YNL209W, strain ssb2, hits give low values 1.01 | S. cerevisiae deletion strains, locus YNL233W, strain BNI4, hits give low values 0.987 | S. cerevisiae deletion strains, locus YNL248C, strain rpa49, hits give low values 1 | S. cerevisiae deletion strains, locus YNL250W, strain rad50, hits give low values 0.996 | S. cerevisiae deletion strains, locus YNL271C, strain bni1, hits give low values 0.982 | S. cerevisiae deletion strains, locus YNL298W, strain CLA4, hits give low values 0.983 | S. cerevisiae deletion strains, locus YNL307C, strain MCK1, hits give low values 0.99 | S. cerevisiae deletion strains, locus YNL322C, strain KRE1 (second series), hits give low values 1.01 | S. cerevisiae deletion strains, locus YNR049C, strain mso1, hits give low values 1.02 | S. cerevisiae deletion strains, locus YNR052C, strain pop2, hits give low values 0.972 | S. cerevisiae deletion strains, locus YOL006C, strain TOP1, hits give low values 1.05 | S. cerevisiae deletion strains, locus YOL012C, strain htz1 0.857 | S. cerevisiae deletion strains, locus YOL147C, strain pex11, hits give low values 0.987 | S. cerevisiae deletion strains, locus YOR001W, strain rrp6, hits give low values 0.992 | S. cerevisiae deletion strains, locus YOR061W, strain CKA2, hits give low values 0.992 | S. cerevisiae deletion strains, locus YOR069W, strain VPS5, hits give low values 0.991 | S. cerevisiae deletion strains, locus YOR070C, strain gyp1, hits give low values 1.02 | S. cerevisiae deletion strains, locus YOR080W, strain dia2, hits give low values 1.01 | S. cerevisiae deletion strains, locus YOR083W, strain WHI5, hits give low values 1 | S. cerevisiae deletion strains, locus YOR106W, strain vam3, hits give low values 1.02 | S. cerevisiae deletion strains, locus YOR136W, strain idh2, hits give low values 0.984 | S. cerevisiae deletion strains, locus YOR144C, strain elg1, hits give low values 0.99 | S. cerevisiae deletion strains, locus YOR184W, strain ser1, hits give low values 0.976 | S. cerevisiae deletion strains, locus YOR231W, strain MKK1, hits give low values 0.991 | S. cerevisiae deletion strains, locus YOR265W, strain rbl2, hits give low values 1.02 | S. cerevisiae deletion strains, locus YOR270C, strain vph1, hits give low values 1.09 | S. cerevisiae deletion strains, locus YOR290C, strain snf2, hits give low values 1.01 | S. cerevisiae deletion strains, locus YOR316C, strain cot1, hits give low values 0.971 | S. cerevisiae deletion strains, locus YPL051W, strain arl3, hits give low values 0.999 | S. cerevisiae deletion strains, locus YPL078C, strain atp4, hits give low values 1.01 | S. cerevisiae deletion strains, locus YPL106C, strain sse1, hits give low values 0.991 | S. cerevisiae deletion strains, locus YPL240C, strain hsp82, hits give low values 1 | S. cerevisiae deletion strains, locus YPL256C, strain CLN2, hits give low values 0.98 | S. cerevisiae deletion strains, locus YPR119W, strain clb2, hits give low values 0.974 | S. cerevisiae deletion strains, locus YPR141C, strain kar3, hits give low values 0.981 | S. cerevisiae deletion strains, locus YPR163C, strain tif3, hits give low values 0.969 | S. cerevisiae deletion strains, locus YPR167C, strain met16, hits give low values 0.969 | S. cerevisiae deletion strains, strain wtn01, hits give low values 0.985 | S. cerevisiae strains, strain wild type, hits give low values 0.991
